# The supplement of paper PMC6555819
# Experiments:
# Assay in all cases: PBM binding z-score (relative to random genomic background probes); higher = stronger binding; sequences stand for … in GC…GCGATTGACAGCGTAGAATGAAGG
# [1] = tested on: PPARg:RXRa DBDmut IVT, anti-RXR (DBD mutation: RXRa K156A/R161A, NR concentration 270 nM, RXRa partner concentration 90 nM)
# How it was run: (§1)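 Antibodies against each partner of ligand-free nuclear receptor dimers (one per run) detected binding on custom Agilent 4×180K protein-binding microarrays after 1 h incubation. The double-stranded probes had 34-nt variable regions carrying direct-repeat seeds, single-nucleotide variants, half-site ablations and random human genomic background sequences. Binding z-scores, from regression-normalized fluorescence, use the random background probes as reference.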
# [2] = tested on: PPARg:RXRa IVT, anti-PPARg (NR concentration 270 nM, RXRa partner concentration 90 nM)
# How it was run: as §1
# [3] = tested on: PPARg DBDmut:RXRa IVT, anti-PPARg (DBD mutation: PPARg1 K132A/R137A, NR concentration 270 nM, RXRa partner concentration 90 nM)
# How it was run: as §1
# [4] = tested on: PPARg DBDmut IVT, anti-PPARg (DBD mutation: PPARg1 K132A/R137A, NR concentration 270 nM)
# How it was run: as §1
# [5] = tested on: PPARg homodimer (NR concentration 180 nM)
# How it was run: as §1
# [6] = tested on: PXR:RXRa (NR concentration 270 nM, RXRa partner concentration 90 nM)
# How it was run: as §1
# [7] = tested on: PXR homodimer (NR concentration 270 nM)
# How it was run: as §1
# [8] = tested on: RARa:RXR (NR concentration 270 nM, RXRa partner concentration 90 nM)
# How it was run: as §1
# [9] = tested on: RARa homodimer (NR concentration 270 nM)
# How it was run: as §1
# [10] = tested on: RARb:RXRa (NR concentration 270 nM, RXRa partner concentration 90 nM)
# How it was run: as §1
# [11] = tested on: RARb homodimer (NR concentration 270 nM)
# How it was run: as §1
# [12] = tested on: RARg:RXRa (NR concentration 270 nM, RXRa partner concentration 90 nM)
# How it was run: as §1
# [13] = tested on: RARg homodimer (NR concentration 270 nM)
# How it was run: as §1
# [14] = tested on: RXRa DBDmut IVT, anti-RXR (DBD mutation: RXRa K156A/R161A, NR concentration 90 nM)
# How it was run: as §1
# [15] = tested on: RXRa homodimer (NR concentration 180 nM)
# How it was run: as §1
# [16] = tested on: THRa:RXRa (NR concentration 90 nM, RXRa partner concentration 90 nM)
# How it was run: as §1
# [17] = tested on: THRa homodimer (NR concentration 90 nM)
# How it was run: as §1
# [18] = tested on: VDR homodimer (NR concentration 270 nM)
# How it was run: as §1
sequence,measurement,setting,value
TATTGTAGATCAATAGAGGTTAAGAAAGTGCGCT,PBM binding z-score,[1],0.44
same,PBM binding z-score,[2],1.78
same,PBM binding z-score,[3],1.72
same,PBM binding z-score,[4],1.55
same,PBM binding z-score,[5],0.993
same,PBM binding z-score,[6],3.04
same,PBM binding z-score,[7],0.513
same,PBM binding z-score,[8],1.71
same,PBM binding z-score,[9],1.1
same,PBM binding z-score,[10],0.903
same,PBM binding z-score,[11],1.44
same,PBM binding z-score,[12],1.05
same,PBM binding z-score,[13],0.855
same,PBM binding z-score,[14],-0.302
same,PBM binding z-score,[15],1.36
same,PBM binding z-score,[16],2.32
same,PBM binding z-score,[17],-0.234
same,PBM binding z-score,[18],0.323
TTACCAATGTGAAAGGTCGTTGATGCACGCCTTG,PBM binding z-score,[1],0.0484
same,PBM binding z-score,[2],2.32
same,PBM binding z-score,[3],0.0698
same,PBM binding z-score,[4],0.235
same,PBM binding z-score,[5],1.33
same,PBM binding z-score,[6],2.76
same,PBM binding z-score,[7],0.663
same,PBM binding z-score,[8],3.27
same,PBM binding z-score,[9],0.219
same,PBM binding z-score,[10],1.74
same,PBM binding z-score,[11],1.76
same,PBM binding z-score,[12],1.76
same,PBM binding z-score,[13],0.967
same,PBM binding z-score,[14],0.906
same,PBM binding z-score,[15],3.08
same,PBM binding z-score,[16],1.44
same,PBM binding z-score,[17],0.0994
same,PBM binding z-score,[18],1.66
TTTCGGAGGACACGAAGGTCAGAGCTTTCCAGAG,PBM binding z-score,[1],0.209
same,PBM binding z-score,[2],1.38
same,PBM binding z-score,[3],-0.89
same,PBM binding z-score,[4],-0.892
same,PBM binding z-score,[5],1.79
same,PBM binding z-score,[6],2.42
same,PBM binding z-score,[7],1.37
same,PBM binding z-score,[8],2.56
same,PBM binding z-score,[9],0.837
same,PBM binding z-score,[10],3.51
same,PBM binding z-score,[11],3.81
same,PBM binding z-score,[12],3.45
same,PBM binding z-score,[13],4.21
same,PBM binding z-score,[14],0.363
same,PBM binding z-score,[15],2.22
same,PBM binding z-score,[16],3.06
same,PBM binding z-score,[17],1.45
same,PBM binding z-score,[18],1.86
TCTAGATGGTCACGGAGGTCACACACGACGGGTA,PBM binding z-score,[1],2.1
same,PBM binding z-score,[2],3.58
same,PBM binding z-score,[3],1.44
same,PBM binding z-score,[4],1.08
same,PBM binding z-score,[5],4.17
same,PBM binding z-score,[6],4.87
same,PBM binding z-score,[7],2.07
same,PBM binding z-score,[8],5.06
same,PBM binding z-score,[9],1.56
same,PBM binding z-score,[10],3.9
same,PBM binding z-score,[11],4.54
same,PBM binding z-score,[12],4.93
same,PBM binding z-score,[13],4.89
same,PBM binding z-score,[14],0.905
same,PBM binding z-score,[15],5.34
same,PBM binding z-score,[16],3.85
same,PBM binding z-score,[17],2.6
same,PBM binding z-score,[18],3.63
TCGAGTAGGTTACCAATGGGGCATTAAGCTTTCT,PBM binding z-score,[1],2.97
same,PBM binding z-score,[2],2.74
same,PBM binding z-score,[3],-0.388
same,PBM binding z-score,[4],-0.404
same,PBM binding z-score,[5],-0.656
same,PBM binding z-score,[6],-0.325
same,PBM binding z-score,[7],-1.08
same,PBM binding z-score,[8],0.0202
same,PBM binding z-score,[9],-1.28
same,PBM binding z-score,[10],0.864
same,PBM binding z-score,[11],0.561
same,PBM binding z-score,[12],0.966
same,PBM binding z-score,[13],0.213
same,PBM binding z-score,[14],0.338
same,PBM binding z-score,[15],0.336
same,PBM binding z-score,[16],-0.0215
same,PBM binding z-score,[17],-0.627
same,PBM binding z-score,[18],-0.636
TCGATTAGGTTACCAATGGGGCATTCAGCTTTCT,PBM binding z-score,[1],2.52
same,PBM binding z-score,[2],1.4
same,PBM binding z-score,[3],0.217
same,PBM binding z-score,[4],0.237
same,PBM binding z-score,[5],0.366
same,PBM binding z-score,[6],0.467
same,PBM binding z-score,[7],-0.59
same,PBM binding z-score,[8],0.557
same,PBM binding z-score,[9],-0.505
same,PBM binding z-score,[10],1.44
same,PBM binding z-score,[11],1.09
same,PBM binding z-score,[12],1.39
same,PBM binding z-score,[13],0.551
same,PBM binding z-score,[14],1.2
same,PBM binding z-score,[15],0.573
same,PBM binding z-score,[16],0.894
same,PBM binding z-score,[17],0.0109
same,PBM binding z-score,[18],-0.327
ATATGTTGGTTAAGGGTCATTCAGGTTGGTTCGC,PBM binding z-score,[1],1.61
same,PBM binding z-score,[2],3.8
same,PBM binding z-score,[3],1.51
same,PBM binding z-score,[4],1.87
same,PBM binding z-score,[5],4.23
same,PBM binding z-score,[6],5.21
same,PBM binding z-score,[7],3.35
same,PBM binding z-score,[8],4.73
same,PBM binding z-score,[9],3.39
same,PBM binding z-score,[10],3.39
same,PBM binding z-score,[11],3.84
same,PBM binding z-score,[12],4.07
same,PBM binding z-score,[13],3.25
same,PBM binding z-score,[14],2.11
same,PBM binding z-score,[15],4.9
same,PBM binding z-score,[16],3.25
same,PBM binding z-score,[17],2.24
same,PBM binding z-score,[18],4.89
ATCTCTAGGTAAAGATAGTACAGTGAATGCAAAT,PBM binding z-score,[1],1.46
same,PBM binding z-score,[2],1.59
same,PBM binding z-score,[3],1.31
same,PBM binding z-score,[4],1.08
same,PBM binding z-score,[5],1.02
same,PBM binding z-score,[6],0.0817
same,PBM binding z-score,[7],0.418
same,PBM binding z-score,[8],0.0539
same,PBM binding z-score,[9],1.54
same,PBM binding z-score,[10],0.0238
same,PBM binding z-score,[11],0.0852
same,PBM binding z-score,[12],0.268
same,PBM binding z-score,[13],0.707
same,PBM binding z-score,[14],-0.147
same,PBM binding z-score,[15],0.301
same,PBM binding z-score,[16],0.452
same,PBM binding z-score,[17],0.0174
same,PBM binding z-score,[18],0.54
